# Experiments:
# Test in all cases: DAPPL (digital affinity profiling via proximity ligation, sequencing); 10 mM Tris-HCl pH 7.5, 50 mM NaCl, 1 mM DTT, 4% glycerol, room temperature, 30 min; GST-TFs on glutathione beads, 16-mer random dsDNA library, 0.1% formaldehyde crosslink after washing; high values mean tight binding
# FLI1 = target: T1, FLI1 (Homo sapiens, UniProt Q01543 1-452); conditions: protein: recombinant; tags: N-terminal GST; dsDNA, one strand shown
# T1 sequence: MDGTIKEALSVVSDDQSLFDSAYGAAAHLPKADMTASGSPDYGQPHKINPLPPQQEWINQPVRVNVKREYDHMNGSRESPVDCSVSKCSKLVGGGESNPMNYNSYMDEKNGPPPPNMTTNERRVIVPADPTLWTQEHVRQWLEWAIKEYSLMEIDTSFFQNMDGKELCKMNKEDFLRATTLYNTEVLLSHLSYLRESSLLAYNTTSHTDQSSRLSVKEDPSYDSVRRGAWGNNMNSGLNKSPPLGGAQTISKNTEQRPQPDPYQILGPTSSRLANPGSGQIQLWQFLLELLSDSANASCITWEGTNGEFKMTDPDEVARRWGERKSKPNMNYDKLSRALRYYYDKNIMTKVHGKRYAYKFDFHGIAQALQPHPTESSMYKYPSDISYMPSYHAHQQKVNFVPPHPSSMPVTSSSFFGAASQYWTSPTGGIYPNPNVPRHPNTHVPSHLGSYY
# How it was run: (§1)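 Each value of binding signal is a hexamer's read frequency for a factor divided by the same hexamer's frequency in the tag-only sample. Barcoded, bead-captured GST fusions of human transcription factors made in yeast were pooled with that sample and incubated with 200 nmole of a random double-stranded 16-mer DNA library in Tris/NaCl/DTT/glycerol buffer at room temperature for 30 min. Washing, 0.1% formaldehyde crosslinking, proximity ligation, PCR and Illumina NextSeq500 sequencing followed.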
# ELK1 = target: T2, ELK1 (Homo sapiens, UniProt P19419 1-428); conditions: protein: recombinant; tags: N-terminal GST; dsDNA, one strand shown
# T2 sequence: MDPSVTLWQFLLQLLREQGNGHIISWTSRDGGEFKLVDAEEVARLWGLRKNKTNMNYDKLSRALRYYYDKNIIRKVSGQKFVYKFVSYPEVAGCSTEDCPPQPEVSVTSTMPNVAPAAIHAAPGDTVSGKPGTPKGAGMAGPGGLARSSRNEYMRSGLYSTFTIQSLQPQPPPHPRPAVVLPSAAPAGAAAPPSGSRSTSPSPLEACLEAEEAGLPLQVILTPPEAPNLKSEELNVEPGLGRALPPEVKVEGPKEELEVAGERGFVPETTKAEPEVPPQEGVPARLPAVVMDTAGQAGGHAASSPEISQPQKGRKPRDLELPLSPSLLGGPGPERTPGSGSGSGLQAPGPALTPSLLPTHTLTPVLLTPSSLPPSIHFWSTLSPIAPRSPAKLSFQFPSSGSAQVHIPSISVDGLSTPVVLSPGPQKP
# How it was run: as §1
# GABPA = target: T3, GABPA (Homo sapiens, UniProt Q06546 1-454); conditions: protein: recombinant; tags: N-terminal GST; dsDNA, one strand shown
# T3 sequence: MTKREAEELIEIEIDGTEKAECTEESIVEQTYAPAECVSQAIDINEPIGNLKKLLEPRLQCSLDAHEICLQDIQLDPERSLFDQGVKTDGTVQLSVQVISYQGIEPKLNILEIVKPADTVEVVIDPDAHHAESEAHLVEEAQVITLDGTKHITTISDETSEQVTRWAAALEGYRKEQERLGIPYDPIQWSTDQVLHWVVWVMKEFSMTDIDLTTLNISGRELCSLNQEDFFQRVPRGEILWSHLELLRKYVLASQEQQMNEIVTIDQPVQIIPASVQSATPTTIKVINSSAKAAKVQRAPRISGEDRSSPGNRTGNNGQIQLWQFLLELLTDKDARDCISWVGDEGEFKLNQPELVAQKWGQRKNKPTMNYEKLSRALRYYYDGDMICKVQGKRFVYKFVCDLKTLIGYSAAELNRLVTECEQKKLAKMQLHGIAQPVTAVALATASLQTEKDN
# How it was run: as §1
# ERG = target: T4, ERG (Homo sapiens, UniProt P11308 1-479); conditions: protein: recombinant; tags: N-terminal GST; dsDNA, one strand shown
# T4 sequence: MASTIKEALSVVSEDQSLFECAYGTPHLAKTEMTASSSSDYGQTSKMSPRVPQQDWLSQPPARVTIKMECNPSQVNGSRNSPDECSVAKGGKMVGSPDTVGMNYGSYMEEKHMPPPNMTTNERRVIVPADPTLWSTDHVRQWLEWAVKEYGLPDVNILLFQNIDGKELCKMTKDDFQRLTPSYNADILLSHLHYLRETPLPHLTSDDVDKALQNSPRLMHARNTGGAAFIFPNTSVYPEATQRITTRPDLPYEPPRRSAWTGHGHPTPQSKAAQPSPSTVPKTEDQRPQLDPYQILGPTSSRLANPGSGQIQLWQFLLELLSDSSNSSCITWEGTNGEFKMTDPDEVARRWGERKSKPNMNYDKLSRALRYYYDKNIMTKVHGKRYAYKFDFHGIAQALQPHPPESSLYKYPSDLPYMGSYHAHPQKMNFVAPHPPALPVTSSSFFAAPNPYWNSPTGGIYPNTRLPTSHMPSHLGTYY
# How it was run: as §1
# ELF1 = ELF1 (Homo sapiens, UniProt P32519 1-619); conditions: protein: recombinant; tags: N-terminal GST; dsDNA, one strand shown
# Chain of ELF1 (P32519 whole entry): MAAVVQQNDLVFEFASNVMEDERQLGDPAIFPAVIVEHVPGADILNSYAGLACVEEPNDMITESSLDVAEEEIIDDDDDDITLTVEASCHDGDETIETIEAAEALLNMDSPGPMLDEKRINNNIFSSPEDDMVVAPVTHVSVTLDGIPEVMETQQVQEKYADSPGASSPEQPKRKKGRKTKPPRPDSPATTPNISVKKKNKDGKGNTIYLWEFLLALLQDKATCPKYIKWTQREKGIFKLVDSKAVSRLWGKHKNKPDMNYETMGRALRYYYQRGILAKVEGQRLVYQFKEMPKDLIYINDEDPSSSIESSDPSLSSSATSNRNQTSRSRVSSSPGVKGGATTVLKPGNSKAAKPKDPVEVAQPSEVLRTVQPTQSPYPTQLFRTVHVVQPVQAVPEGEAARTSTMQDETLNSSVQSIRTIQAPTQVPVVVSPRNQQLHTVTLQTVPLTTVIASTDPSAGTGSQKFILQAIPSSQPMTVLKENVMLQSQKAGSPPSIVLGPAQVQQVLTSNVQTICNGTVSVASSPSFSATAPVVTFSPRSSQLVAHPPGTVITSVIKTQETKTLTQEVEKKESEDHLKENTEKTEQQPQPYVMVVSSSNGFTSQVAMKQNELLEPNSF
# How it was run: as §1
# EHF = target: T5, EHF (Homo sapiens, UniProt Q9NZC4 1-300); conditions: protein: recombinant; tags: N-terminal GST; dsDNA, one strand shown
# T5 sequence: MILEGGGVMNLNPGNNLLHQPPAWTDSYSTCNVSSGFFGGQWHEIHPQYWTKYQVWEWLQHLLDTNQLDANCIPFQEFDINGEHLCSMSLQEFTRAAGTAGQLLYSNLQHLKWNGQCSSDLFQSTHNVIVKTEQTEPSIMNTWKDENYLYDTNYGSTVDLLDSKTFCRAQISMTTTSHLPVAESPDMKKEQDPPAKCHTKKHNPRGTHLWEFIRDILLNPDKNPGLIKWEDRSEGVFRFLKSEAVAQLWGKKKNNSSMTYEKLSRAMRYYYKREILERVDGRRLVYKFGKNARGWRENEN
# How it was run: as §1
# SPI1 = SPI1 (Homo sapiens, UniProt P17947 1-270); conditions: protein: recombinant; tags: N-terminal GST; dsDNA, one strand shown
# How it was run: as §1
# SPIB = SPIB (Homo sapiens, UniProt Q01892 1-262); conditions: protein: recombinant; tags: N-terminal GST; dsDNA, one strand shown
# Chain of SPIB (Q01892 whole entry): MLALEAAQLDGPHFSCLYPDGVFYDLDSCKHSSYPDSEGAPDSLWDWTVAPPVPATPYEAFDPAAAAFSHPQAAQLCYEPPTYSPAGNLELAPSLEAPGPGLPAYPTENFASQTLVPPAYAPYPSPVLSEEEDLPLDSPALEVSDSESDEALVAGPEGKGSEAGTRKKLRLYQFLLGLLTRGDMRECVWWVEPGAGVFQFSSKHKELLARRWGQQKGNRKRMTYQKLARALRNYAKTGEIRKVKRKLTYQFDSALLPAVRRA
# How it was run: as §1
# ELK3 = target: T6, ELK3 (Homo sapiens, UniProt P41970 1-407); conditions: protein: recombinant; tags: N-terminal GST; dsDNA, one strand shown
# T6 sequence: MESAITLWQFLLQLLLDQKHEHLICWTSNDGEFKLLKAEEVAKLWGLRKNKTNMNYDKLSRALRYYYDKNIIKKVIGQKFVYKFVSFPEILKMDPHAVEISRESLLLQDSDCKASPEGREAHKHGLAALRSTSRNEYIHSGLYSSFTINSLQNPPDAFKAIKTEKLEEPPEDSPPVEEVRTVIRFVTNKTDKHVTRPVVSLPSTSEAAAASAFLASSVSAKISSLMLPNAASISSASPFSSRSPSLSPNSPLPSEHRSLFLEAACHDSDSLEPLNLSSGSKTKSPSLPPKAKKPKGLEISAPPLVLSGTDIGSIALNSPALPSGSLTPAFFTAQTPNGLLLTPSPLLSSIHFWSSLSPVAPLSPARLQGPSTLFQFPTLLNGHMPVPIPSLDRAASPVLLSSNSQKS
# How it was run: as §1
# FEV = target: T7, FEV (Homo sapiens, UniProt Q99581 1-238); conditions: protein: recombinant; tags: N-terminal GST; dsDNA, one strand shown
# T7 sequence: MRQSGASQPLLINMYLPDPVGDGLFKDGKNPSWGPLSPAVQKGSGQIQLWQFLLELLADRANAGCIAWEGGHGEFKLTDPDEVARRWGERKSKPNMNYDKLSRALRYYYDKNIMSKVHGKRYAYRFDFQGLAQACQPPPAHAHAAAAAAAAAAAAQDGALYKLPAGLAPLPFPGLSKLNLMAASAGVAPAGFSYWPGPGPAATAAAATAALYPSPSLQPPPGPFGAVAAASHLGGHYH
# How it was run: as §1
# ETV5 = ETV5 (Homo sapiens, UniProt P41161 1-510); conditions: protein: recombinant; tags: N-terminal GST; dsDNA, one strand shown
# Chain of ETV5 (P41161 whole entry): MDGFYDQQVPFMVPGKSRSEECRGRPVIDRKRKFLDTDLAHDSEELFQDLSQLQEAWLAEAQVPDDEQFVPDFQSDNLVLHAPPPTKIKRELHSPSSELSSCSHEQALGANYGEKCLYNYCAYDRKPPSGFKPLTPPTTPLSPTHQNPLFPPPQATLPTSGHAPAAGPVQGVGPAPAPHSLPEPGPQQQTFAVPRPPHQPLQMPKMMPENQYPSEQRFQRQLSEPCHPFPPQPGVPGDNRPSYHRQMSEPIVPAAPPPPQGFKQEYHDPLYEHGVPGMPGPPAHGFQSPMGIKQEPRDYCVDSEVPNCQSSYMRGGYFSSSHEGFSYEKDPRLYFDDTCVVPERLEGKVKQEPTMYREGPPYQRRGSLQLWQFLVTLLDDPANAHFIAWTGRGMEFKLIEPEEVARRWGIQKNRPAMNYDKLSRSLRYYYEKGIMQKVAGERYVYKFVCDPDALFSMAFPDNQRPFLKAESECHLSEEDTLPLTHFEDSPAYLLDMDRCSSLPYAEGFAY
# How it was run: as §1
# HSF1 = HSF1 (Homo sapiens, UniProt Q00613 1-529); conditions: protein: recombinant; tags: N-terminal GST; chain copies: 3; dsDNA, one strand shown
# Chain of HSF1 (Q00613 whole entry): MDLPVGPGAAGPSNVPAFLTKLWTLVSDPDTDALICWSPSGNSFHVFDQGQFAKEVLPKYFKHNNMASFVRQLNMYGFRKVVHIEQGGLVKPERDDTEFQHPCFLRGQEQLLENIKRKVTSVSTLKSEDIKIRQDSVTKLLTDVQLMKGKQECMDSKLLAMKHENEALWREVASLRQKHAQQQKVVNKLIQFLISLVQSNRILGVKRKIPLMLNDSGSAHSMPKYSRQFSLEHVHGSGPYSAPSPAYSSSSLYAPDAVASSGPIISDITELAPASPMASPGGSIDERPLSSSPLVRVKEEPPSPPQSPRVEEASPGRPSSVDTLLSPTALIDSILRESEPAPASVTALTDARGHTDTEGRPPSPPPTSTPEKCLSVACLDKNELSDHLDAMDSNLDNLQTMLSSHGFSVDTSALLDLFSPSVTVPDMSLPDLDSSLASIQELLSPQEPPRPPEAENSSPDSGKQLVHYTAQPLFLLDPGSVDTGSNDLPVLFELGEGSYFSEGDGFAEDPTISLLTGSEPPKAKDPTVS
# How it was run: as §1
# SPIC = target: T8, SPIC (Homo sapiens, UniProt Q8N5J4 1-248); conditions: protein: recombinant; tags: N-terminal GST; dsDNA, one strand shown
# T8 sequence: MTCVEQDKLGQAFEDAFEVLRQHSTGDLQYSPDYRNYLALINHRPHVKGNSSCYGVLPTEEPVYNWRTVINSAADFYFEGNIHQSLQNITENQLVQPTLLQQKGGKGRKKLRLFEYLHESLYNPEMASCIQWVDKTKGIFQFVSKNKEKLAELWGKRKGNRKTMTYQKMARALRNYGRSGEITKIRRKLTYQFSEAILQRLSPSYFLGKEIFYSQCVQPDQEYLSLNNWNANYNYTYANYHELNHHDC
# How it was run: as §1
# ELF4 = ELF4 (Homo sapiens, UniProt Q99607 1-663); conditions: protein: recombinant; tags: N-terminal GST; dsDNA, one strand shown
# Chain of ELF4 (Q99607 whole entry): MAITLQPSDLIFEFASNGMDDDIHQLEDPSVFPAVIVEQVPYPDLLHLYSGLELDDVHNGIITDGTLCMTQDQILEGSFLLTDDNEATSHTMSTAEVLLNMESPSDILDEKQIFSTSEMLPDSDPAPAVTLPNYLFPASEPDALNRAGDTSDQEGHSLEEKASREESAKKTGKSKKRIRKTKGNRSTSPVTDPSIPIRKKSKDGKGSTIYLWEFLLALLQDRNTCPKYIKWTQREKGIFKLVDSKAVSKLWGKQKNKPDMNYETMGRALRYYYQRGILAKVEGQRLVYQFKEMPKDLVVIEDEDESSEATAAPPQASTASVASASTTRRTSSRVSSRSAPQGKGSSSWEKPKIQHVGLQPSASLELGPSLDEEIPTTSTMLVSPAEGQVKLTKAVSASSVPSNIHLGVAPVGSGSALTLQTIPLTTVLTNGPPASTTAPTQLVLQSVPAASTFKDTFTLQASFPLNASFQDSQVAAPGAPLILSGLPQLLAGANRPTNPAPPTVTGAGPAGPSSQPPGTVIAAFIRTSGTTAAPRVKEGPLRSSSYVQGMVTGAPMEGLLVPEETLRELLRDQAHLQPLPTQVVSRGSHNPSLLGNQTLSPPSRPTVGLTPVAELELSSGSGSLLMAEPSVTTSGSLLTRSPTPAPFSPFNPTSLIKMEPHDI
# How it was run: as §1
# ELK4 = target: T9, ELK4 (Homo sapiens, UniProt P28324-2 1-405); conditions: protein: recombinant; tags: N-terminal GST; dsDNA, one strand shown
# T9 sequence: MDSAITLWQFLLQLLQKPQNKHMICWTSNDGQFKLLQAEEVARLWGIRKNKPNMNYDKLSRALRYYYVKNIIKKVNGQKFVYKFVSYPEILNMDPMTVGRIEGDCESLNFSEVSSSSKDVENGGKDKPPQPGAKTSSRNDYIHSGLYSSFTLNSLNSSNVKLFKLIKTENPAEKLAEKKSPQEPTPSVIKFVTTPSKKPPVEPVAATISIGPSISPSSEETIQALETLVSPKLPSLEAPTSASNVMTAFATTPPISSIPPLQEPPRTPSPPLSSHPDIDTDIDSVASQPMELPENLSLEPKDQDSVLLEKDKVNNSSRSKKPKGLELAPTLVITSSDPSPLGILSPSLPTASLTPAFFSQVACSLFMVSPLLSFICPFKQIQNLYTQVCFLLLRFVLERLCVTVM
# How it was run: as §1
# ETV2 = target: T10, ETV2 (Homo sapiens, UniProt O00321 1-342); conditions: protein: recombinant; tags: N-terminal GST; dsDNA, one strand shown
# T10 sequence: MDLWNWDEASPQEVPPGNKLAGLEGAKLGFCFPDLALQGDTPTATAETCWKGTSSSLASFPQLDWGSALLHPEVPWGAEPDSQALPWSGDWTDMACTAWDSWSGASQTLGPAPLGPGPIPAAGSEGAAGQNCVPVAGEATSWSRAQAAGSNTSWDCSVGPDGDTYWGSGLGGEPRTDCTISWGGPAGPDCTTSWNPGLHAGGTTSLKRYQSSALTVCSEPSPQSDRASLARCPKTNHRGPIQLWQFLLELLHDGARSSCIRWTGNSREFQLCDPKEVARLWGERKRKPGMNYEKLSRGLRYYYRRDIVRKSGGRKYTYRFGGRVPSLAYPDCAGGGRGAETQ
# How it was run: as §1
# ELF3 = target: T11, ELF3 (Homo sapiens, UniProt P78545 1-371); conditions: protein: recombinant; tags: N-terminal GST; dsDNA, one strand shown
# T11 sequence: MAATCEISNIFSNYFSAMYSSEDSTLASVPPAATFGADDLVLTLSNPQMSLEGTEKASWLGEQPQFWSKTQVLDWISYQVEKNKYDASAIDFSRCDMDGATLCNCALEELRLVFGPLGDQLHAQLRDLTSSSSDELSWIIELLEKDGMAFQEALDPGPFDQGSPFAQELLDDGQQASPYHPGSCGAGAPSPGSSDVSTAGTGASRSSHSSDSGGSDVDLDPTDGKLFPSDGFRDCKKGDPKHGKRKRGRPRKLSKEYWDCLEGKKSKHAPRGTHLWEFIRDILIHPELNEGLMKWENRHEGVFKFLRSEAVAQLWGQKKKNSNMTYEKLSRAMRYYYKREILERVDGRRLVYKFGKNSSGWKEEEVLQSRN
# How it was run: as §1
# CRX = CRX (Homo sapiens, UniProt O43186 1-299); conditions: protein: recombinant; tags: N-terminal GST; dsDNA, one strand shown
# Chain of CRX (O43186 whole entry): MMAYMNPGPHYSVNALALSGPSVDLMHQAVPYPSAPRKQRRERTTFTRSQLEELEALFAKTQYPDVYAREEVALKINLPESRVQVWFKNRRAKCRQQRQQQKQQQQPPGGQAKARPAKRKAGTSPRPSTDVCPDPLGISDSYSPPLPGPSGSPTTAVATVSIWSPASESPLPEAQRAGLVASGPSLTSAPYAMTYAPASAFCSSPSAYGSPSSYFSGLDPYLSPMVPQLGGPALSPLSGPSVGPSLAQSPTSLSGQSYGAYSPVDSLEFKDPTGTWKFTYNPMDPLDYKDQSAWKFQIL
# How it was run: as §1
# ETV1 = ETV1 (Homo sapiens, UniProt P50549 1-477); conditions: protein: recombinant; tags: N-terminal GST; dsDNA, one strand shown
# Chain of ETV1 (P50549 whole entry): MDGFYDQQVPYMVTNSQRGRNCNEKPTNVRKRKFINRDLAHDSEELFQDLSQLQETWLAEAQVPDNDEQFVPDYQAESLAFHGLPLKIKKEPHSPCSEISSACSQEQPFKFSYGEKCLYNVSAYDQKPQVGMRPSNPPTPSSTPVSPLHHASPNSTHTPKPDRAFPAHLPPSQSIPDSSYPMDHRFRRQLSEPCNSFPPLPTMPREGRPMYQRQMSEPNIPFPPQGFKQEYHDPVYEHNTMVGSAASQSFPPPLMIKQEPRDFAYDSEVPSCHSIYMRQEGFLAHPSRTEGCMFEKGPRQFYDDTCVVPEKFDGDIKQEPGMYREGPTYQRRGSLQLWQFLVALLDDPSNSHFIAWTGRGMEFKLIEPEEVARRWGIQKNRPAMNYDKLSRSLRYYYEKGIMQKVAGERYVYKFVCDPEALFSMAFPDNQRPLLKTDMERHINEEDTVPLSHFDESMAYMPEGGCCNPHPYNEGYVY
# How it was run: as §1
sequence,measurement,setting,value
GTTTTT,binding signal,FLI1,"1.31 fold enrichment (6-mer frequency, TF over GST control)"
same,binding signal,ELK1,"1.19 fold enrichment (6-mer frequency, TF over GST control)"
same,binding signal,GABPA,"1.4 fold enrichment (6-mer frequency, TF over GST control)"
same,binding signal,ERG,"1.17 fold enrichment (6-mer frequency, TF over GST control)"
same,binding signal,ELF1,"1.34 fold enrichment (6-mer frequency, TF over GST control)"
same,binding signal,EHF,"1.38 fold enrichment (6-mer frequency, TF over GST control)"
same,binding signal,SPI1,"1.42 fold enrichment (6-mer frequency, TF over GST control)"
same,binding signal,SPIB,"1.36 fold enrichment (6-mer frequency, TF over GST control)"
same,binding signal,ELK3,"1.51 fold enrichment (6-mer frequency, TF over GST control)"
same,binding signal,FEV,"1.23 fold enrichment (6-mer frequency, TF over GST control)"
same,binding signal,ETV5,"1.31 fold enrichment (6-mer frequency, TF over GST control)"
same,binding signal,HSF1,"1.21 fold enrichment (6-mer frequency, TF over GST control)"
same,binding signal,SPIC,"1.41 fold enrichment (6-mer frequency, TF over GST control)"
same,binding signal,ELF4,"1.33 fold enrichment (6-mer frequency, TF over GST control)"
same,binding signal,ELK4,"1.32 fold enrichment (6-mer frequency, TF over GST control)"
same,binding signal,ETV2,"1.38 fold enrichment (6-mer frequency, TF over GST control)"
same,binding signal,ELF3,"1.29 fold enrichment (6-mer frequency, TF over GST control)"
same,binding signal,CRX,"1.13 fold enrichment (6-mer frequency, TF over GST control)"
same,binding signal,ETV1,"1.24 fold enrichment (6-mer frequency, TF over GST control)"

# Source: PMC7862700, “An all-to-all approach to the identification of sequence-specific readers for epigenetic DNA modifications on cytosine”
